Tau fluor counter: counter-screen for tau fibril formation inhibitors | AID 1463 | Potency, µM (doses to about 57.7 µM), without a hit: at the highest dose activity change, negative = decrease | tau K18 P301L Alexa594 fluorescence, heparin fibrillization | 280,000 tested, 0.93% active; further: potency means the concentration at half of the fitted maximal effect; nearly all actives have a fitted effect of over 55% in size
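Human K18 P301L tau (15 uM unlabeled plus 0.24 uM Alexa 594-labeled, final) in 100 mM sodium acetate pH 7 was mixed with compound and 20 uM heparin and incubated 6 hr at 37 C.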
Sfp inh: Sfp phosphopantetheinyl transferase inhibition; Potency, µM, without a hit: largest response in the series, negative = inhibition, usual class: inhibitors; Q9F4F7; AID 1490; 310,000 tested, 3.5% active; Biochemical Sfp PPTase activity, qHTS;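 further: the enzyme is Sfp with the accession as filed and its product quenches rhodamine fluorescence; potency means the concentration at half of the fitted maximal effect; 0% = enzyme reaction without inhibitor and -100% = no enzyme wells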
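Buffer: 50 mM Hepes-Na pH 7.6, 10 mM MgCl2, 0.01% Nonidet P-40, 0.01% BSA. Enzyme 15 nM, pre-exposed to compound 15 min; substrates then added and fluorescence change tracked over 30 min.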
FBPA coupling cs: counter-screen for Giardia aldolase inhibitors: coupling enzyme system; coupling enzyme system counterscreen, AmpLite Red fluorescence; activity change, negative = inhibition, % at 58.2 µM, hits read low; 290,000 tested, 0.67% active; AID 2472; in the data active means activity change below about -30%
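Final compound at 57.5 uM, incubated 10 min at RT with coupling enzyme reagent (glyceraldehyde-3-phosphate), then 20 min with substrate and AmpLite Red detection. Fluorescence read at 525/598 nm; tests interference with the coupling assay, not aldolase inhibition.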
Tau FP inhib: blocks human tau fibril formation measured by polarization. AID 1468. 280,000 tested, 0.39% active. K18 P301L tau heparin fibrillization, Alexa594 FP, 6 h. Potency, µM (titrated, usually from 57.7 µM), for the others: top-dose activity, negative = inhibition, most hits filed as inhibitors; further: potency means the concentration at half of the fitted maximal effect; nearly all actives have a fitted effect of over 55% in size
Target sequence (P10636 561-689 P618L limits assumed): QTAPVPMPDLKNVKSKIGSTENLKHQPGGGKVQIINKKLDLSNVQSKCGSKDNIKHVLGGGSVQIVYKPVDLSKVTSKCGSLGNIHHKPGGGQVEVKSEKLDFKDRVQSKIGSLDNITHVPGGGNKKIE
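K18 P301L tau (15 uM unlabeled/0.24 uM Alexa 594-labeled, final) + compound + heparin 20 uM final; 100 mM NaOAc pH 7; 6 hr 37 C; ThT 30 uM final added, 1 hr RT; FP ex 555/em 632 nm.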
JMJD2E inh: JMJD2E (human) inhibition; 230,000 tested, 1.6% active; B2RXH2; JMJD2E catalytic domain, FDH-coupled NADH fluorescence (FDH is formaldehyde dehydrogenase); Potency, µM (top dose mostly 57.1 µM), without a hit: at the highest dose activity change, negative = inhibition, hits mostly inhibitors; AID 2147; active means well fitted inhibition curve with a large enough effect, not every such curve was filed as active; inconclusive means small, poorly fitted or top-dose-only effect, or another doubt; inactive means no such curve, though single readings can be large or run the other way;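 further: potency means the concentration at half of the fitted maximal effect; 0% = wells with enzyme and -100% = buffer wells without enzyme; nearly all actives have a fitted effect of over 50% in size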
Target sequence (B2RXH2 1-337 limits assumed): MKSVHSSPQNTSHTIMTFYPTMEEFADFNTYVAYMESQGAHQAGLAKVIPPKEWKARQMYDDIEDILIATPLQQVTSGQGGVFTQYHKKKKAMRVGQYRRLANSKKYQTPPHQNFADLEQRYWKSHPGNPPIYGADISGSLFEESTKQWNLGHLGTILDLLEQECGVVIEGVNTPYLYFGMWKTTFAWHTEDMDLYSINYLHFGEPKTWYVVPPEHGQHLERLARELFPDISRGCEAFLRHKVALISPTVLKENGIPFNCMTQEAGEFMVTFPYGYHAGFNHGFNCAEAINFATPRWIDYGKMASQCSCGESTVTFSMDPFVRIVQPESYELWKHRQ
Tau ThT inhib: inhibitors of human tau fibril formation, thioflavin T binding; P10636; recombinant tau K18 P301L (four-repeat tau fragment), heparin-induced fibrillization, ThT fluorescence; Potency, µM (titrated, usually from 57.4 µM), for inactives: top-dose activity, negative = inhibition, usual class: inhibitors; 270,000 tested, 2.1% active; AID 1460; further: potency means the concentration at half of the fitted maximal effect; nearly all actives have a fitted effect of over 55% in size
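Tau K18 P301L fragment (15 uM unlabeled plus 0.24 uM Alexa 594-labeled) in 100 mM sodium acetate pH 7 with compound, fibrillization induced by 20 uM heparin for 6 hr at 37 C. Thioflavin T (30 uM) added, fluorescence read after 1 hr (ex 450, em 510 nm).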
The depositor's hits bear a star; [ ] = another dose, or the depositor's remark. An excerpt weighted towards active compounds, which were near 5.3% of everything screened. Unless noted, the call rests on the fitted dose curve; in most records, active means well fitted curve in the direction sought with a large enough effect; inconclusive means small, poorly fitted or top-dose-only effect, or another doubt; inactive means no such curve, though single readings can be large; an effect the other way counts as inactive or inconclusive. Unless noted, on the % scale 0 is the no-effect control and ±100 the full control effect.

Screening Cc1cc(NC(=O)c2cc([N+](=O)[O-])cc([N+](=O)[O-])c2)no1 returned Tau fluor counter -3.8%, Sfp inh 7.4%, FBPA coupling cs -5.6, Tau FP inhib 9.5%, JMJD2E inh -11.3% and Tau ThT inhib -0.7%.
Screening Cc1cc(C2=NNC(=Nc3ccccc3)SC2)c(C)n1C returned Tau fluor counter -22.5%, Sfp inh 31.6µM*, FBPA coupling cs -1.3, Tau FP inhib -4.2%, JMJD2E inh inconclusive and Tau ThT inhib inconclusive.
CC(C)NC(=O)c1onc(CSc2ccc(F)c(F)c2)c1C(=O)O was read as Tau fluor counter -8.4%, Sfp inh 79.4µM*, FBPA coupling cs 2.6, Tau FP inhib -4.4%, JMJD2E inh inconclusive and Tau ThT inhib -10.0%.
For O=C(CSc1nc2c(sc3ccccc32)c(=O)n1CCc1ccccc1)NCc1ccco1 the results were Tau fluor counter -2.4%, Sfp inh -27.2%, FBPA coupling cs 2.3, Tau FP inhib 1.8%, JMJD2E inh 7.4% and Tau ThT inhib -2.0%.
CSc1nc2c(c(=O)[nH]1)CCCC2 was read as Tau fluor counter 0.5%, Sfp inh 3.6%, FBPA coupling cs -2.7, Tau FP inhib -0.8%, JMJD2E inh -0.2% and Tau ThT inhib -0.2%.
CCCCCCn1c(SCC(C)C)nc2c1c(=O)[nH]c(=O)n2C was read as Tau fluor counter -1.2%, Sfp inh 7.2%, FBPA coupling cs 0.0, Tau FP inhib -2.5%, JMJD2E inh 7.0% and Tau ThT inhib -12.1%.
Screening COC(=O)c1ccccc1S(=O)(=O)N(Cc1ccco1)Cc1cc2cc(OC)ccc2[nH]c1=O returned Tau fluor counter -11.8%, Sfp inh 22.4µM*, FBPA coupling cs 2.5, Tau FP inhib 4.3%, JMJD2E inh inconclusive and Tau ThT inhib -12.8%.
O=C(CSc1nnc(-c2ccccc2)n1Cc1ccco1)Nc1ccc2c(c1)OCCO2 was read as Tau fluor counter -12.9%, Sfp inh 44.7µM*, FBPA coupling cs 7.3, Tau FP inhib 1.2%, JMJD2E inh -8.2% and Tau ThT inhib -17.3%.
For O=C(Nc1nccs1)c1ccccn1 the results were Tau fluor counter 1.7%, Sfp inh 79.4µM*, FBPA coupling cs -2.8, Tau FP inhib -2.4%, JMJD2E inh 26.4% and Tau ThT inhib -4.2%.
For COC(=O)C1=C(C)N(C)C(=O)NC1c1cc2c(cc1[N+](=O)[O-])OCO2 (stereo not given) the results were Tau fluor counter inconclusive, Sfp inh 14.1µM*, FBPA coupling cs -10.5, Tau FP inhib inconclusive, JMJD2E inh inconclusive and Tau ThT inhib inconclusive.
Screening COc1ccc2[nH]c(=O)c(CN(Cc3ccco3)Cc3nnnn3Cc3ccccc3)cc2c1 returned Tau fluor counter -1.9%, Sfp inh 56.2µM*, FBPA coupling cs -8.7, Tau FP inhib inconclusive, JMJD2E inh inconclusive and Tau ThT inhib -2.1%.
CSCC[C@H](NC(=O)[C@H](CC(C)C)N(C)C(=O)[C@@H]1CCCN1C(=O)[C@H](Cc1ccccc1)NC(=O)[C@H](Cc1ccccc1)NC(=O)CCC(C)N)C(=O)O (stereo not given in full) was read as Sfp inh -20.1% and FBPA coupling cs 4.6.
For CC(=O)N(C)c1ccc(NC(=S)Nc2cccc3ccccc23)cc1 the results were Tau fluor counter -24.2%, Sfp inh -12.2%, FBPA coupling cs -35.5*, Tau FP inhib 3.5%, JMJD2E inh inconclusive and Tau ThT inhib inconclusive.
`O=C(CCc1ccc(Oc2cc([N+](=O)[O-])cc([N+](=O)[O-])c2)cc1)N1CCCCC1` gave Tau fluor counter 1.2%, Sfp inh 14.1µM*, FBPA coupling cs -2.4, Tau FP inhib -2.3%, JMJD2E inh 8.1% and Tau ThT inhib 1.5%.
`O=c1oc2cc([N+](=O)[O-])ccc2nc1/C=C(O)/C=C/c1ccccc1` gave Tau fluor counter inconclusive, Sfp inh 50.1µM*, FBPA coupling cs 3.9, Tau FP inhib inconclusive and JMJD2E inh 5.2%.
`O=C(Cc1nc2ccccc2[nH]1)c1ccc(Cl)cc1` gave Sfp inh 15.8% and FBPA coupling cs -6.1.
COc1ccc(C(=O)/C=C/c2ccccc2)c(O)c1 was read as Tau fluor counter 1.0%, Sfp inh 20µM*, FBPA coupling cs 0.3, Tau FP inhib 14.1%, JMJD2E inh 3.7% and Tau ThT inhib inconclusive.
Screening COc1cccc(CN2CCN(S(=O)(=O)c3ccc(NC(C)=O)cc3)CC2)c1OC returned Tau fluor counter 12.2%[2.34 µM], Sfp inh 18.6%, FBPA coupling cs 1.5, Tau FP inhib -10.8%, JMJD2E inh -6.4% and Tau ThT inhib -3.6%.
COc1ccccc1N1CCN(c2ccc([N+](=O)[O-])cc2Cl)CC1 was read as Tau fluor counter inconclusive, Sfp inh -5.3%, FBPA coupling cs 0.3, Tau FP inhib 0.9%, JMJD2E inh -6.6% and Tau ThT inhib 8.91µM*.
Screening CNC(=O)C1(C(F)(F)F)C/C(=C\Cc2ccccc2)CCCO1 (stereo not given) returned Sfp inh 0.8% and FBPA coupling cs 4.7.
`CCN(CC#CCC(O)(c1ccccc1)C1CCCC1)C(C)C` (stereo not given) gave Tau fluor counter -1.8%, Sfp inh -13.5%, Tau FP inhib -2.9%, JMJD2E inh 3.7% and Tau ThT inhib 5.9%.
`Cc1cc2c(c(=O)o1)C1(C(=O)N(C)c3ccccc31)C(C#N)=C(N)O2` (stereo not given) gave Tau fluor counter 2.2%, Sfp inh -0.1%, FBPA coupling cs 1.4, Tau FP inhib 3.9%, JMJD2E inh 4.3% and Tau ThT inhib 3.2%.
For COc1ccc(N2CCN(c3csc4ccccc4c3=O)CC2)cc1 the results were Tau fluor counter inconclusive, Tau FP inhib -4.6% and Tau ThT inhib 11.2µM*.
For Cc1ccc(S(=O)(=O)N[C@H](C(=O)OCC(=O)N2N=C(c3ccc(Cl)cc3)CC2c2ccco2)C(C)C)cc1 (stereo not given in full) the results were Tau fluor counter -14.1%, Sfp inh 79.4µM*, FBPA coupling cs -4.6, Tau FP inhib 1.0%, JMJD2E inh inconclusive and Tau ThT inhib -16.2%.

Screening data (PubChem)
